Source: publication PMC7862700, “An all-to-all approach to the identification of sequence-specific readers for epigenetic DNA modifications on cytosine”

How the values were obtained:
Test in all cases: DAPPL (digital affinity profiling via proximity ligation, sequencing); 10 mM Tris-HCl pH 7.5, 50 mM NaCl, 1 mM DTT, 4% glycerol, room temperature, 30 min; GST-TFs on glutathione beads, 16-mer random dsDNA library, 0.1% formaldehyde crosslink after washing; high values mean tight binding
[1] = target: T1, FLI1 (Homo sapiens, UniProt Q01543 1-452); details: protein: recombinant; tags: N-terminal GST; dsDNA, one strand shown
T1 sequence: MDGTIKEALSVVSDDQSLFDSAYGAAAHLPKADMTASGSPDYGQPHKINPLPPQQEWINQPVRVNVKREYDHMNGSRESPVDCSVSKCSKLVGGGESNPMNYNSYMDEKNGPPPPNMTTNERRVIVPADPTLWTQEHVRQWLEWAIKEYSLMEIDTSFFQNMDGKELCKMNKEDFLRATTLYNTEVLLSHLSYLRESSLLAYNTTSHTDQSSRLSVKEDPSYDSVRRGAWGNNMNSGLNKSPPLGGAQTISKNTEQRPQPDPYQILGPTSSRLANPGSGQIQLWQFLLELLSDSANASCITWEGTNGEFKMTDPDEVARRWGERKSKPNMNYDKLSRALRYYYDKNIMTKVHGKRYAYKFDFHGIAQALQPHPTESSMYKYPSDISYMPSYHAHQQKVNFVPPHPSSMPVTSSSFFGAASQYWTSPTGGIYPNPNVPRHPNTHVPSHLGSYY
Outline: (§1)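 Human transcription factors were made in yeast as GST fusions, captured on glutathione beads and barcoded with DNA. With a tag-only sample included, the pool was incubated with 200 nmole of a random double-stranded 16-mer DNA library in Tris/NaCl/DTT/glycerol buffer at room temperature for 30 min, then crosslinked with 0.1% formaldehyde after washing, ligated by proximity, amplified and sequenced. For binding signal, each hexamer's read frequency for a factor is divided by its frequency for the tag-only sample.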

[2] = target: T2, ELK1 (Homo sapiens, UniProt P19419 1-428); details: protein: recombinant; tags: N-terminal GST; dsDNA, one strand shown
T2 sequence: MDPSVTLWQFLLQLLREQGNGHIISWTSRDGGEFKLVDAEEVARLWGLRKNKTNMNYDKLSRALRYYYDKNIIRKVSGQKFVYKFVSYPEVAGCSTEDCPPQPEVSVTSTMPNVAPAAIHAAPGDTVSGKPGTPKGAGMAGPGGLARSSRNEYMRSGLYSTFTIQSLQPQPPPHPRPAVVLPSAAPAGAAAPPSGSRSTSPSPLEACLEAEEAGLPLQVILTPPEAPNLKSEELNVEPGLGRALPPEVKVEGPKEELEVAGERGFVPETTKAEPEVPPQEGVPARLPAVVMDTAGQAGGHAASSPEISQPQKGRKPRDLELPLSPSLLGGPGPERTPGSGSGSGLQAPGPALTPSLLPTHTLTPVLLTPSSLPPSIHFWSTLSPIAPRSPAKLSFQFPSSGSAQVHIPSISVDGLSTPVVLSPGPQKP
Outline: as §1

[3] = target: T3, GABPA (Homo sapiens, UniProt Q06546 1-454); details: protein: recombinant; tags: N-terminal GST; dsDNA, one strand shown
T3 sequence: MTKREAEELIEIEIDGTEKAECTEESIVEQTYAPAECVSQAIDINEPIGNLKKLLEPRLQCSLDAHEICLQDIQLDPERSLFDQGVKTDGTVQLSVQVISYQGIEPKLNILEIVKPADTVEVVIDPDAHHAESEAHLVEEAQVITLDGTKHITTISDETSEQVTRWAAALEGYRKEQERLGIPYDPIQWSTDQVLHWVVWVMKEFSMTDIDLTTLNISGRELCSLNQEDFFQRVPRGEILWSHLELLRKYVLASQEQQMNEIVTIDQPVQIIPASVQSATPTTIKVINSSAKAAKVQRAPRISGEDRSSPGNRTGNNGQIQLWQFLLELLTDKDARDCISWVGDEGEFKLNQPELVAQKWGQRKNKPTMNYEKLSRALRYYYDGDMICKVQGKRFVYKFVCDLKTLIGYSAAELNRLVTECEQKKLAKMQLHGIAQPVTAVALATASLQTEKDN
Outline: as §1

[4] = target: T4, ERG (Homo sapiens, UniProt P11308 1-479); details: protein: recombinant; tags: N-terminal GST; dsDNA, one strand shown
T4 sequence: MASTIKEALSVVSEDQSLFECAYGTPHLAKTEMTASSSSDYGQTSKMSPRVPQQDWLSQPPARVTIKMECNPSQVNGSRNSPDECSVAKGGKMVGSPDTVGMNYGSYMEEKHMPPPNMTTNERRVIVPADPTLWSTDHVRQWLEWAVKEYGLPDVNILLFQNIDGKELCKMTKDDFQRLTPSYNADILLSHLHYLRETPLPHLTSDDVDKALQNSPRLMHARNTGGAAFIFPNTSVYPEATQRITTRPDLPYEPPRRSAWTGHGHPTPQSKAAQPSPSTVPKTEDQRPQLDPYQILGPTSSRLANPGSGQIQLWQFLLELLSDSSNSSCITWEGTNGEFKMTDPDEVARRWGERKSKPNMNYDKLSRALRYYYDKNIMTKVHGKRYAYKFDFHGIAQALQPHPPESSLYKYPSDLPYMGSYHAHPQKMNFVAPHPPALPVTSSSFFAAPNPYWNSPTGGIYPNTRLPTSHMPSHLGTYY
Outline: as §1

[5] = target: ELF1 (Homo sapiens, UniProt P32519 1-619); details: protein: recombinant; tags: N-terminal GST; dsDNA, one strand shown
Outline: as §1

[6] = target: SPI1 (Homo sapiens, UniProt P17947 1-270); details: protein: recombinant; tags: N-terminal GST; dsDNA, one strand shown
Outline: as §1

[7] = target: SPIB (Homo sapiens, UniProt Q01892 1-262); details: protein: recombinant; tags: N-terminal GST; dsDNA, one strand shown
Outline: as §1

[8] = target: T5, ELK3 (Homo sapiens, UniProt P41970 1-407); details: protein: recombinant; tags: N-terminal GST; dsDNA, one strand shown
T5 sequence: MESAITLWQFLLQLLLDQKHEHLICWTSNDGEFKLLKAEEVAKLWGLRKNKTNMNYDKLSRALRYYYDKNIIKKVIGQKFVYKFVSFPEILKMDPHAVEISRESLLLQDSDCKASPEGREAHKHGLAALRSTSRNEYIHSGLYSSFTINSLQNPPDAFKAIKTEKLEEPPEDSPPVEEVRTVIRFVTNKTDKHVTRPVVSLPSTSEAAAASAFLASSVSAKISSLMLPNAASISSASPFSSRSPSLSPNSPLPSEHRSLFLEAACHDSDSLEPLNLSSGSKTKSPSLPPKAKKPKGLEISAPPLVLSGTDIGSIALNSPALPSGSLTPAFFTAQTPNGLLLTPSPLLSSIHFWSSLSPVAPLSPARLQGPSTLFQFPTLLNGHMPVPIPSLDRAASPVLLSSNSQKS
Outline: as §1

[9] = target: T6, FEV (Homo sapiens, UniProt Q99581 1-238); details: protein: recombinant; tags: N-terminal GST; dsDNA, one strand shown
T6 sequence: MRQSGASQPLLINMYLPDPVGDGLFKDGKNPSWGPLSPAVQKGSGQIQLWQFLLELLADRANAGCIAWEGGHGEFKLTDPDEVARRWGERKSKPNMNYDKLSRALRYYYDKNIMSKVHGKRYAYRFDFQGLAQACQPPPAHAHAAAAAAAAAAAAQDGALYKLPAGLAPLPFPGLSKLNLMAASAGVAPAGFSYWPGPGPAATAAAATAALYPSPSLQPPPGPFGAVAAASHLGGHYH
Outline: as §1

[10] = target: ETV5 (Homo sapiens, UniProt P41161 1-510); details: protein: recombinant; tags: N-terminal GST; dsDNA, one strand shown
Outline: as §1

[11] = target: HSF1 (Homo sapiens, UniProt Q00613 1-529); details: protein: recombinant; tags: N-terminal GST; chain copies: 3; dsDNA, one strand shown
Outline: as §1

[12] = target: T7, SPIC (Homo sapiens, UniProt Q8N5J4 1-248); details: protein: recombinant; tags: N-terminal GST; dsDNA, one strand shown
T7 sequence: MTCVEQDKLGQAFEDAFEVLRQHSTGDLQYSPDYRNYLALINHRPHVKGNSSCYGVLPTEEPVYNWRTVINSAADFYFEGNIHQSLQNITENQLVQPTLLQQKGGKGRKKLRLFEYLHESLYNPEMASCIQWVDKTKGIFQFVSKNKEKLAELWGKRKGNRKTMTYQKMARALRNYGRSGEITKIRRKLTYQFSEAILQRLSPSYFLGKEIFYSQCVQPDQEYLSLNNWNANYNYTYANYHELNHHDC
Outline: as §1

[13] = target: ELF4 (Homo sapiens, UniProt Q99607 1-663); details: protein: recombinant; tags: N-terminal GST; dsDNA, one strand shown
Outline: as §1

[14] = target: T8, ELK4 (Homo sapiens, UniProt P28324-2 1-405); details: protein: recombinant; tags: N-terminal GST; dsDNA, one strand shown
T8 sequence: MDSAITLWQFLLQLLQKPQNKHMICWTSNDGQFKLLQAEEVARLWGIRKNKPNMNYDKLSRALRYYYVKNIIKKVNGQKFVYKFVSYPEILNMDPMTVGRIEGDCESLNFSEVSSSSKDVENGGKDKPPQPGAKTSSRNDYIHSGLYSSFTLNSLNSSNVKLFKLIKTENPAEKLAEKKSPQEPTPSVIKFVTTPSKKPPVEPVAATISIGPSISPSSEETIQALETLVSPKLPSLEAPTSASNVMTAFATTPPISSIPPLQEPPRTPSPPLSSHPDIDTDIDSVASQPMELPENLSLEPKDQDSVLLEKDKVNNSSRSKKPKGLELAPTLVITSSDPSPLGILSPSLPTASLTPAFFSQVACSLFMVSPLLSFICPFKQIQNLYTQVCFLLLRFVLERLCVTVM
Outline: as §1

[15] = target: T9, ELF3 (Homo sapiens, UniProt P78545 1-371); details: protein: recombinant; tags: N-terminal GST; dsDNA, one strand shown
T9 sequence: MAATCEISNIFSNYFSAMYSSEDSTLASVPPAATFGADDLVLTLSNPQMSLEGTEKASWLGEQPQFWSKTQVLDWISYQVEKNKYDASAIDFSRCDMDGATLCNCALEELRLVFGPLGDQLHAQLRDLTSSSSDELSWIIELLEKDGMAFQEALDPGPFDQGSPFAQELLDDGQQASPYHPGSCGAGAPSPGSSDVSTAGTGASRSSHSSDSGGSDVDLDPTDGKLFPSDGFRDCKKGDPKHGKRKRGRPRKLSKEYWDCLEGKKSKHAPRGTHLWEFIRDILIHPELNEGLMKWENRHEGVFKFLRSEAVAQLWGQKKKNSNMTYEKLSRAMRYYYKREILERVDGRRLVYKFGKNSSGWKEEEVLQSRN
Outline: as §1

[16] = target: CRX (Homo sapiens, UniProt O43186 1-299); details: protein: recombinant; tags: N-terminal GST; dsDNA, one strand shown
Outline: as §1

[17] = target: ETV1 (Homo sapiens, UniProt P50549 1-477); details: protein: recombinant; tags: N-terminal GST; dsDNA, one strand shown
Outline: as §1

[18] = target: T10, EHF (Homo sapiens, UniProt Q9NZC4 1-300); details: protein: recombinant; tags: N-terminal GST; dsDNA, one strand shown
T10 sequence: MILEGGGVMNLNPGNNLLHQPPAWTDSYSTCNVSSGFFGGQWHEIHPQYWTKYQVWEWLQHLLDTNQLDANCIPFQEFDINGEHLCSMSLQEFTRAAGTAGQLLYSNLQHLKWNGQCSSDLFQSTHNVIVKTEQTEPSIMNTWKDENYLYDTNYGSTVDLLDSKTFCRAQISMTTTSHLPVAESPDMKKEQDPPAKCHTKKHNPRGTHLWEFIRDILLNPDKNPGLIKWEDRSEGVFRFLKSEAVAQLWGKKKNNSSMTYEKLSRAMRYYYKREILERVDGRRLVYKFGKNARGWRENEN
Outline: as §1

Chain of HSF1 (Q00613 whole entry): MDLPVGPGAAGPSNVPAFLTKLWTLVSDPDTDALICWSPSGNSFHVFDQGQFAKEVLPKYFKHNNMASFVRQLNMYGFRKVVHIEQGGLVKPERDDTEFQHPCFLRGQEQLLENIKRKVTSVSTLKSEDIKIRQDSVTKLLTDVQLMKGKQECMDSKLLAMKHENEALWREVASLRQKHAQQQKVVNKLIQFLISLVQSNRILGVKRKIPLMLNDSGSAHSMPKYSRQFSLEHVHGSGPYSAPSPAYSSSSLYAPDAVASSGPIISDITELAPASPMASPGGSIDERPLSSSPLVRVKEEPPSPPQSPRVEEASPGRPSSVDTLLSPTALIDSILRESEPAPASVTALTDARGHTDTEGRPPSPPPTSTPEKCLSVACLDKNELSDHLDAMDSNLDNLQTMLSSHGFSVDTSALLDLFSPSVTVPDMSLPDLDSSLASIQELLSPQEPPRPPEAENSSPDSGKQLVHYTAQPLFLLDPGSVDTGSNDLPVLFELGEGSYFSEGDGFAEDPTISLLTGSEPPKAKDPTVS
Chain of ETV5 (P41161 whole entry): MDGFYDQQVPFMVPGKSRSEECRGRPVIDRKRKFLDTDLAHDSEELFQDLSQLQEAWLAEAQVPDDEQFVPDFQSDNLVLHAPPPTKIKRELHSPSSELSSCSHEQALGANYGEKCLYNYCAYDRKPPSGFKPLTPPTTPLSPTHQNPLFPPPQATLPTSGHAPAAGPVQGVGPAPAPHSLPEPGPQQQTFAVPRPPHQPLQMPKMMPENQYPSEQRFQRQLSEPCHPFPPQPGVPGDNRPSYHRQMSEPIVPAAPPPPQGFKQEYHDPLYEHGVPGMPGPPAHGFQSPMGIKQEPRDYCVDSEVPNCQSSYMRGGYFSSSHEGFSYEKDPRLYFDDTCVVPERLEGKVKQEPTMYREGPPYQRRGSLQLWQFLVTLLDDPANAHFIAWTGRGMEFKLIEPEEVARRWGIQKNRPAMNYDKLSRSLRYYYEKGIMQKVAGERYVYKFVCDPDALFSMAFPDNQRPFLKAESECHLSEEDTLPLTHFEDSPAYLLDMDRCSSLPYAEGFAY
Chain of ELF1 (P32519 whole entry): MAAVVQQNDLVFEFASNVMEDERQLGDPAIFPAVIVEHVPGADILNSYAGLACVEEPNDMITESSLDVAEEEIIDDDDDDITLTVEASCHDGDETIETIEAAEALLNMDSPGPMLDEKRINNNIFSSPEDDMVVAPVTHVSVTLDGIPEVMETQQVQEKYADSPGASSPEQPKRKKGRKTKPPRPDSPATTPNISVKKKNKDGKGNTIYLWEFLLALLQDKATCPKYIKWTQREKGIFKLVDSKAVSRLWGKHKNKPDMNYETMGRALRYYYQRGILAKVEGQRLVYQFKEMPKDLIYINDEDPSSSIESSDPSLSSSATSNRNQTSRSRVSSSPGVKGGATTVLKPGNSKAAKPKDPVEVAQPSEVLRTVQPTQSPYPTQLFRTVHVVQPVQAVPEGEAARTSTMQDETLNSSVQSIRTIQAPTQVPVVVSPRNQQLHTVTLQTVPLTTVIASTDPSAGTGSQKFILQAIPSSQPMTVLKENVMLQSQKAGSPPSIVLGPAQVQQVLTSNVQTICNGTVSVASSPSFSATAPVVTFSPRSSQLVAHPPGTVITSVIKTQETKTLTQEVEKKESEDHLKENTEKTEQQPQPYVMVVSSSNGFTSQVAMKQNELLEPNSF
Chain of CRX (O43186 whole entry): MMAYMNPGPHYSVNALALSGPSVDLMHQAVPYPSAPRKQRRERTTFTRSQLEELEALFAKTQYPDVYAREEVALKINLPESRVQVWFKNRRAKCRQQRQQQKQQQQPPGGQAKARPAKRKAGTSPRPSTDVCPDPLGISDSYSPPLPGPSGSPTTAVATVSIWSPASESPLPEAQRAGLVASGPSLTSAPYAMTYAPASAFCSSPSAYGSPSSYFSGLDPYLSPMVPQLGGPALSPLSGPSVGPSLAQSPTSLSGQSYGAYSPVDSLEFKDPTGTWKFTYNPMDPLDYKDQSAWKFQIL
Chain of ELF4 (Q99607 whole entry): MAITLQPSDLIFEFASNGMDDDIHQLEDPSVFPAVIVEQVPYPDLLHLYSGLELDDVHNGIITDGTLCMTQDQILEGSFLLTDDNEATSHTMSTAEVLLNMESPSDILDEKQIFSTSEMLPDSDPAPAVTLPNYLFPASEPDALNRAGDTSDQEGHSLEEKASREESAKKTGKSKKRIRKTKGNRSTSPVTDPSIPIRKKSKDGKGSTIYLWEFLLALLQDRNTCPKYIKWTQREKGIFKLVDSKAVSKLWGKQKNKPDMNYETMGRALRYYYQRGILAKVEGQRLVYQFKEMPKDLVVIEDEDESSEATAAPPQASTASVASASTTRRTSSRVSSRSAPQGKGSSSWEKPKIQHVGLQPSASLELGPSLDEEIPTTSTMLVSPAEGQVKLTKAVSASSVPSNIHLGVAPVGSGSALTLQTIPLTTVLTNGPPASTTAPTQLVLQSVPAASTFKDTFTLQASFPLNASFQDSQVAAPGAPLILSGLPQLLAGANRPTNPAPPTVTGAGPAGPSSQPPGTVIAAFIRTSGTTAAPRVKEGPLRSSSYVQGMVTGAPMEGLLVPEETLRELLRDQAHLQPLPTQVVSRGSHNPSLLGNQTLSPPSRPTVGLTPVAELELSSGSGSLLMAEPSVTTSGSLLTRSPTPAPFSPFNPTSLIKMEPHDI
Chain of SPIB (Q01892 whole entry): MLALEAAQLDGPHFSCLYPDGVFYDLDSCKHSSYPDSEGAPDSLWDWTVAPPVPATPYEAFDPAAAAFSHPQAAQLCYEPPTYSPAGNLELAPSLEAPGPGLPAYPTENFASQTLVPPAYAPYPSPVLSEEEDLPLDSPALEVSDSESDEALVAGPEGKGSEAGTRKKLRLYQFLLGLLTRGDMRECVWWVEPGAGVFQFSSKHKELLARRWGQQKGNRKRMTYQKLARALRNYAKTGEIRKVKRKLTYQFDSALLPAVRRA
Chain of ETV1 (P50549 whole entry): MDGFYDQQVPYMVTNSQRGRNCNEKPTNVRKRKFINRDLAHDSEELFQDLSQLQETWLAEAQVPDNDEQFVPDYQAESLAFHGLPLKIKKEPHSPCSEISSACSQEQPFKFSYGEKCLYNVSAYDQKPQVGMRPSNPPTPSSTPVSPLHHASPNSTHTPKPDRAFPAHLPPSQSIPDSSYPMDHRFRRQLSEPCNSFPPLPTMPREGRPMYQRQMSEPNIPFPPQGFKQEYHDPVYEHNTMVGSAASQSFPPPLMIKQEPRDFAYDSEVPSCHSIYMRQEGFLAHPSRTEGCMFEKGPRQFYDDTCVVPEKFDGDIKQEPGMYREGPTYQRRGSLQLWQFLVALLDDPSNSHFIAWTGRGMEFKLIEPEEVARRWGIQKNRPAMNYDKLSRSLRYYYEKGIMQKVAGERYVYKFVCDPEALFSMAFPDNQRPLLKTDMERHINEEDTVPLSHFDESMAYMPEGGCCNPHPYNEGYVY

| Sequence | binding signal [1] | binding signal [2] | binding signal [3] | binding signal [4] | binding signal [5] | binding signal [6] | binding signal [7] | binding signal [8] | binding signal [9] | binding signal [10] | binding signal [11] | binding signal [12] | binding signal [13] | binding signal [14] | binding signal [15] | binding signal [16] | binding signal [17] | binding signal [18] |
| --- | --- | --- | --- | --- | --- | --- | --- | --- | --- | --- | --- | --- | --- | --- | --- | --- | --- | --- |
| AGTTCT | 1.02 fold enrichment (6-mer frequency, TF over GST control) | 1.15 fold enrichment (6-mer frequency, TF over GST control) | 1.11 fold enrichment (6-mer frequency, TF over GST control) | 1.11 fold enrichment (6-mer frequency, TF over GST control) | 1.04 fold enrichment (6-mer frequency, TF over GST control) | 1.14 fold enrichment (6-mer frequency, TF over GST control) | 1.2 fold enrichment (6-mer frequency, TF over GST control) | 1.11 fold enrichment (6-mer frequency, TF over GST control) | 1.1 fold enrichment (6-mer frequency, TF over GST control) | 1.12 fold enrichment (6-mer frequency, TF over GST control) | 1.92 fold enrichment (6-mer frequency, TF over GST control) | 1.1 fold enrichment (6-mer frequency, TF over GST control) | 1.13 fold enrichment (6-mer frequency, TF over GST control) | 1.2 fold enrichment (6-mer frequency, TF over GST control) | 1.17 fold enrichment (6-mer frequency, TF over GST control) | 1.19 fold enrichment (6-mer frequency, TF over GST control) | 1.03 fold enrichment (6-mer frequency, TF over GST control) | – |
| ATGAAG | 1.1 fold enrichment (6-mer frequency, TF over GST control) | 1.1 fold enrichment (6-mer frequency, TF over GST control) | 1.04 fold enrichment (6-mer frequency, TF over GST control) | 1.1 fold enrichment (6-mer frequency, TF over GST control) | 1.04 fold enrichment (6-mer frequency, TF over GST control) | 1.05 fold enrichment (6-mer frequency, TF over GST control) | – | 1.05 fold enrichment (6-mer frequency, TF over GST control) | – | 1.01 fold enrichment (6-mer frequency, TF over GST control) | 1.07 fold enrichment (6-mer frequency, TF over GST control) | 1.14 fold enrichment (6-mer frequency, TF over GST control) | 1.08 fold enrichment (6-mer frequency, TF over GST control) | 1.17 fold enrichment (6-mer frequency, TF over GST control) | 1.02 fold enrichment (6-mer frequency, TF over GST control) | 1.04 fold enrichment (6-mer frequency, TF over GST control) | – | 1.06 fold enrichment (6-mer frequency, TF over GST control) |
